High-throughput results as filed in PubChem BioAssay.
DRD3 antagonist = antagonists of human D3 dopamine receptor. 2.5% of 360,000 active. D3R cells, DiscoveRx beta-arrestin luminescence, antagonist mode; stronger effect = lower value. max response, negative = inhibition, %. P35462; in the data active means max response below about -50%; inconclusive means no clear call, values can overlap the other calls; further: on the % scale 0 is the no-effect control and ±100 the full control effect
Target sequence (P35462 whole entry, looked up): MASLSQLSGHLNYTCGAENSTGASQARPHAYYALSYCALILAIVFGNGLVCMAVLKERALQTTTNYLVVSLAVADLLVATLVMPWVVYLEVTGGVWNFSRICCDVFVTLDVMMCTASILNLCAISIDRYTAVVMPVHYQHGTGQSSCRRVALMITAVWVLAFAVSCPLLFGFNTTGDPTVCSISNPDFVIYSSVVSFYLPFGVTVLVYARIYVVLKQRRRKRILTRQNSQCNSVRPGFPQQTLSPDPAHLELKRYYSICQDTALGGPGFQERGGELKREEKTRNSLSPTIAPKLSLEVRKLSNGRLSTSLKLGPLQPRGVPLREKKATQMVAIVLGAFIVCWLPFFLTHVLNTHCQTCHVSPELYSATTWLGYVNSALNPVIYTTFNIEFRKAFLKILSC
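Cells plated overnight at 1500 cells/well, then exposed to library compounds with dopamine controls for 90 minutes at 37 degrees C. DiscoveRx reagent added for 30–60 minutes at room temperature; luminescence read, quantitative HTS format.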
ATXN viability = viability counter-screen for ATXN expression inhibitors. S2 cells (HEK-293 line with an ATXN2-luciferase reporter) viability, CellTiter-Fluor protease fluorescence, 24 h. Potency, µM (doses to about 56.7 µM), usual class: cytotoxic. 0.49% of 400,000 active. AID 651635; further: potency means the concentration at half of the fitted maximal effect; nearly all actives have a fitted effect of over 40% in size
ATXN2 expr inh = reduces ATXN2 reporter expression in HEK-293 cells | HEK-293 ATXN2-luciferase reporter, luminescence, 24 h | Potency, µM (highest dose often 57 µM), for inactives: at the top dose activity change, negative = inhibition, hits mostly inhibitors | 0.72% of 360,000 active | AID 1745845; further: potency means the concentration at half of the fitted maximal effect; on the % scale 0 is the no-effect control and ±100 the full control effect; nearly all actives have a fitted effect of over 55% in size
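qHTS (up to 57 uM final) was run with 24 h compound exposure of reporter cells at 37 °C. Each well was multiplexed: SteadyGlo luminescence measured ATXN2-luciferase expression after a fluorogenic Gly-Phe-AFC viability readout (25 uM final).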
D3 ag = agonists of human D3 dopamine receptor; max activation, %; 0.58% of 410,000 active; AID 652048; P35462; D3R DiscoveRx beta-arrestin cells, luminescence, 90 min; in the data active means max activation above about 30%; further: 0% is about no effect
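Cells at 1500/well, incubated overnight, then treated with pinned compounds (dopamine as control) for 90 min at 37 degrees C. DiscoveRx reagent added for 30 - 60 minutes at room temperature; luminescence read.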
TGFb inhibitor = inhibitors of TGF-b signaling; AID 588855; 1.2% of 410,000 active; HepG2 CAGA-GFP TGF-b/SMAD3 reporter, GFP fluorescence, 18 h; TGF-beta stimulated, 500 pg/mL final; Potency, µM (top dose mostly 46.1 µM), inactives show at the highest dose activity, negative = inhibition, actives largely listed as inhibitors; further: potency means the concentration at half of the fitted maximal effect; on the % scale 0 is the no-effect control and ±100 the full control effect; nearly all actives have a fitted effect of over 65% in size
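Inhibition was scored as loss of TGF-beta-induced (500 pg/mL final, 18 hours, 37 degrees C) GFP in HEPG2 cells carrying a CAGA-GFP reporter, in DMEM with 1% FBS. Well GFP was summed per cell; Activity was normalised to unstimulated and stimulated DMSO wells, then concentration-response fitting.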
HepG2 viability = counter-screen for TGF-b inhibitors: cytotoxicity in HepG2 cells; HepG2 CAGA-GFP viability, ATP luminescence, 18 h; Potency, µM (titrated, usually from 46.1 µM), inactives show top-dose activity change, negative = cytotoxicity, most hits filed as cytotoxic; 0.76% of 410,000 active; AID 588856; further: potency means the concentration at half of the fitted maximal effect
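HepG2 CAGA-GFP cells (1000/well, DMEM with 1% FBS) received compound, then TGF-beta at 500 pg/mL final, and were incubated 18 hours at 37 degrees C. Viability was read by CellTiter-Glo luminescence. Media-only wells were set as complete cell-killing and DMSO as no toxicity.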
An asterisk follows results filed as active; i = inactive; ? = inconclusive; . = no result shown; [ ] = remark or other dose. Most compounds without a hit are left out; they make up all but 4.8% or so of the library. Unless noted, the call rests on the fitted dose curve; in most records, active means well fitted curve in the direction sought with a large enough effect; inconclusive means small, poorly fitted or top-dose-only effect, or another doubt; inactive means no such curve, though single readings can be large; an effect the other way counts as inactive or inconclusive.

SMILES	DRD3 antagonist	ATXN viability	ATXN2 expr inh	D3 ag	TGFb inhibitor	HepG2 viability
COc1ccc2sc(-c3ccc(SC)cc3)c(-c3ccc(O)cc3)c2c1	38	?	22µM*	5	?	13µM*
COc1ccc(C(=O)c2cn(CC(=O)Nc3ccc4c(c3)OCCO4)c3ccc(OC)cc3c2=O)cc1	.	?	-4%	0	1%	2%
Cc1cccc(C)c1NC(=O)C(=O)NCC(c1ccc2c(c1)OCO2)N1CCOCC1 (stereo not given)	.	i	8%	3	10%	-15%
COc1ccccc1N1CCN(CC(O)COc2ccc(C)cc2C)CC1 (stereo not given)	-94*	i	-16%	-20	1%	-16%
COc1cccc(-c2ncc3ccccn23)c1	20	i	39%	1	-10%	6%
c1ccc2c(C3=NNC(=NC4CCCCC4)SC3)c[nH]c2c1	-14	i	10%	-7	?	-37%
CN(C)/[N+]([O-])=N\Oc1cc(OC(=O)c2ccc(N)cc2)c([N+](=O)[O-])cc1[N+](=O)[O-]	.	.	.	.	-4%	1%
CC(NCC1COc2ccccc2O1)C1COc2ccccc2O1 (stereo not given)	-63*	i	1%	-23	-2%	-1%
C/C(Cl)=C\Cn1c(O)c(N=NC(N)=S)c2ccccc21	?	.	24µM*	-10	?	-29%
COC(=O)c1ccc(C)c(NS(=O)(=O)c2ccc(NC(C)=O)cc2)c1	-55*	i	-1%	-8	4%	-4%
COc1ccc(OC)c(C2=NO[C@@](CC(=O)O)(C(=O)Nc3ccc4c(c3)OCCO4)C2)c1	-23	i	-12%	-9	0%	-11%
Oc1ccc(Cl)cc1CNCc1ccc(F)cc1	-81*	i	0%	-43	-1%	-11%
COC(=O)C1CCN(Cc2ccc3c(c2)CN(C(=O)c2cc(C4CC4)on2)CCO3)CC1	.	i	.	.	.	.
O=c1cc(O)c(-c2ccc(Cl)cc2)c(Cl)[nH]1	2	i	-10%	3	-8%	-5%
CCOCCCNC(=O)Nc1cc(C(=O)NCc2ccc(C(C)C)cc2)ccc1N1CCCC1	.	?	-21%	-8	?	-12%
O=C(CN1C(=O)c2ccccc2S1(=O)=O)c1ccc2c(c1)OCCO2	-20	i	.	-8	-15%	-7%
COC(=O)c1ccc(CN2CCC3(CCC(CNC(=O)c4ccco4)O3)CC2)cc1 (stereo not given)	.	i	.	.	.	.
O=S(=O)(Nc1cccc(F)c1)c1ccc2[nH]c3c(c2c1)CCCCC3	.	28µM*	0%	-17	?	-101%
O=[N+]([O-])c1ccc(Sc2cccc[n+]2[O-])c2nonc12	-116*	.	5.3µM*	-60	1.3µM*	-115%
CCN(CC)CCOC(=O)C1(c2ccccc2)CCCC1	-19	i	5%	-20	23%	-1%
COCCN1C(=O)c2ccccc2C(C(=O)NCCN(C)C)C1c1ccc(F)cc1 (stereo not given)	-63*	i	-2%	-11	2%	-12%
COc1cccc(Nc2c(C(N)=O)cnc3c(C)cc(S(=O)(=O)c4cccc(C(=O)N(C)C)c4)cc23)c1	.	.	-14%[25.6 µM]	.	.	.
O=C1c2ccccc2NC(c2cccc(F)c2)N1Cc1ccco1 (stereo not given)	-61*	i	?	-25	-12%	0%
CCN(C(=O)c1cn(-c2ccc(OC)cc2)c(=O)c2ccccc12)c1cccc(Cl)c1	.	.	.	-8	16µM*	-23%
COc1ccc(NC(=O)Cn2c(=O)n(-c3ccc(Cl)cc3)c(=O)c3c(C)c(C(=O)N(C)C)sc32)cc1Cl	.	.	.	1	0%	-8%
COc1ccc(CNC(=O)c2cc3c(=O)n(Cc4ccco4)ccc3nc2C)cc1	.	.	.	24	?	-12%
